G9a block: G9a (human) methyltransferase inhibition | Q96KQ7 | G9a H3K9 monomethylation, AlphaScreen, 2 h | Potency, µM (highest dose often 102 µM), inactives show at the top dose activity, negative = inhibition, most hits filed as inhibitors | 350,000 tested, 8.8% active | AID 504332; note: potency is the fitted concentration of half-maximal effect; % is set by controls: 0 for no effect and ±100 for the full control effect; nearly all actives have a fitted effect of over 75% in size
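G9a (20 nM) was preincubated 15 min with compound, then reacted 2 h at room temperature with 500 nM biotin-H3K9 peptide and 20 µM SAM. Monomethyl-H3K9 detected by AlphaScreen using anti-H3K9me1 antibody.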
JMJD2A Tudor: blocks the human JMJD2A Tudor domain | O75164 | AlphaScreen JMJD2A-Tudor / H3K4me3 peptide binding | Potency, µM (doses to about 114 µM), for the others: at the top dose activity change, negative = inhibition, usual class: inhibitors | 390,000 tested, 4.4% active; note: potency is the fitted concentration of half-maximal effect; % is set by controls: 0 for no effect and ±100 for the full control effect; nearly all actives have a fitted effect of over 50% in size
HP1b chromo inh: HP1-beta chromodomain-methylated histone interaction inhibition; P83916; AlphaScreen HP1-beta / biotin-H3K9me3 peptide binding; Potency, µM (doses to about 114 µM), for the others: at the highest dose activity change, negative = inhibition, actives largely listed as inhibitors; 390,000 tested, 0.56% active; AID 540317; note: potency is the fitted concentration of half-maximal effect; nearly all actives have a fitted effect of over 70% in size
Target sequence (P83916 whole entry, looked up): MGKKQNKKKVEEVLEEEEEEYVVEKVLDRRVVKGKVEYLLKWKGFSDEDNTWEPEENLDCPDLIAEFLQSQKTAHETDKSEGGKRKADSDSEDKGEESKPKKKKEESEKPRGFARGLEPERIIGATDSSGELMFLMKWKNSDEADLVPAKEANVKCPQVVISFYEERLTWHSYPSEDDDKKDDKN
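Compound inhibition of the preformed complex between 50 nM HP1-beta and 50 nM biotinylated H3K9me3 peptide was read by AlphaScreen. Buffer was PBS pH 7.4 with 0.01% Tween-20. Incubations ran 30 min at room temperature, with 10 ug/mL donor/acceptor beads.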
BAZ2B block: inhibitors of human BAZ2B bromodomain | Q9UIF8 | AlphaScreen BAZ2B-H3K14Ac peptide displacement | Potency, µM (doses to about 114 µM), without a hit: at the top dose activity change, negative = inhibition, most hits filed as inhibitors | 360,000 tested, 4.4% active | AID 504333; note: potency is the fitted concentration of half-maximal effect; % is set by controls: 0 for no effect and ±100 for the full control effect; nearly all actives have a fitted effect of over 60% in size
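Compounds, titrated to a top concentration of 110 uM, were incubated 30 min at room temperature with preformed BAZ2B/acetyl-K14 H3 peptide complex (50 nM each). Proximity signal was measured by AlphaScreen after 20 min with beads.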
L3MBTL1 block: L3MBTL1 (human) inhibition | AID 485360 | 230,000 tested, 0.66% active | Potency, µM (series often up to 57.1 µM), for inactives: top-dose activity, negative = inhibition, actives largely listed as inhibitors | AlphaScreen L3MBTL1–H3K9me1 peptide binding | Q9Y468; note: potency is the fitted concentration of half-maximal effect; % is set by controls: 0 for no effect and ±100 for the full control effect; nearly all actives have a fitted effect of over 60% in size
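AlphaScreen proximity signal between nickel-chelate acceptor and streptavidin donor beads (final 10 ug/mL) reports binding of 50 nM L3MBTL1 to 75 nM biotin-H3 K9me1 peptide; complex incubated with compounds 30 min at room temperature; cefsulodin titration as control.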
PI5P4K alpha inh: blocks human PI5P4K alpha kinase activity. max response, %. 330,000 tested, 1.2% active. P48426. PI5P4Kalpha enzyme, ADP-Glo luminescence, 60 min; active compounds read low. AID 652105; active = max response of -50% or lower; inconclusive = between -30% and -50%; inactive = -30% or higher; note: value at the top dose of about 77 µM; % is set by controls: 0 for no effect and ±100 for the full control effect
Target sequence (P48426 whole entry, looked up): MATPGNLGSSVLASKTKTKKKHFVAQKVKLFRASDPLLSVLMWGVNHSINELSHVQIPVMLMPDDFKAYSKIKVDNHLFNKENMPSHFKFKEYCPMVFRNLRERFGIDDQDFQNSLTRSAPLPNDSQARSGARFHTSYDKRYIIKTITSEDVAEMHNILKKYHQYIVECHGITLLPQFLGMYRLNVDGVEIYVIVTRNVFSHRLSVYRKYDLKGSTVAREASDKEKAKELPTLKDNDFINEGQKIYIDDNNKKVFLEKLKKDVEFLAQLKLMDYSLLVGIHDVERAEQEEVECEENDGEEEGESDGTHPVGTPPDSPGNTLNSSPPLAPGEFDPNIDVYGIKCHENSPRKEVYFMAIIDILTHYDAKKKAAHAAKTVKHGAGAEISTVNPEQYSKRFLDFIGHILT
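ADP-Glo luminescence end-point read after a 60 min room-temperature kinase reaction of PI5P4Kalpha plus substrate, initiated with ATP at 5 microM final. Buffer: 0.038 M HEPES pH 7.4, EGTA, 0.1% CHAPS, 5% DMSO.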
Numbers without * were called inactive; ? = inconclusive; . = no result shown; [ ] = dose if it differs, or a comment. Rows were chosen to be rich in hits. Some 11% of all compounds tested hit in one or more screens of this group. Unless noted, calls come from the whole dose curve; as a rule, active = well fitted inhibition curve with a large enough effect; inconclusive = small, poorly fitted or top-dose-only effect; inactive = no such curve, though single readings can be large or run the other way.

SMILES | G9a block | JMJD2A Tudor | HP1b chromo inh | BAZ2B block | L3MBTL1 block | PI5P4K alpha inh
COc1ccc(CCNC(=O)CSc2ncc3c(n2)-c2cc(Cl)ccc2N(Cc2ccccc2)S3(=O)=O)cc1OC | -8%[59 µM] | -17% | 15% | -15% | . | .
CCOC(=O)c1ccc(N2C(=O)C3C(C2=O)C(C(=O)c2ccc(Cl)cc2)N2CCCC32)cc1 (stereo not given) | ? | -33% | 32% | 50µM* | . | -23
O=C(c1ccc2c(c1)N(Cc1ccccc1Cl)C(=O)c1ccccc1S2)N1CCCC1 | -26%[59 µM] | -23% | 10% | -17% | . | .
Cc1scc(-c2n[nH]c(=S)n2C(C)c2ccccc2)c1C (stereo not given) | 2µM* | 79µM* | 16% | ? | -1% | -7
CCCN1CCC(=O)N(CCSc2ccc(Br)cc2)CC1 | . | -25% | 18% | . | . | .
CCOC(=O)c1c(S(=O)(=O)N2CCC(C(=O)Nc3ccc(F)cc3F)CC2)c(C)n(C)c1C | 1%[59 µM] | -20% | 12% | 4% | . | .
COCC(=O)Nc1ccc(Nc2ccccc2)cc1 | ? | -24% | -7% | 40µM* | -13%[11.4 µM] | -13
CCCC(C)c1nnc(NC(=O)CS(=O)(=O)Cc2ccccc2)s1 (stereo not given) | 8.9µM* | -29% | ? | -6% | 0% | -25
CC(C)NC(=O)Nc1cccs1 | 14µM* | -14% | 28% | -2% | -10% | 3
CCN1CCN(CCCNC(=O)Cn2nc(C)n3c(cc4c(OC)cccc43)c2=O)CC1 | -2%[59 µM] | -6% | 29% | 0% | . | .
CC(CC(=O)Nc1nccs1)c1ccccc1 (stereo not given) | 6% | -9% | 6% | -1% | -3% | -9
CC(C)OCC(O)CN1CCC(Cc2ccccc2)CC1 (stereo not given) | -3% | 16% | 55% | -19% | . | 0
CSc1nc(NCCCN(C)C)c2c3c(sc2n1)CN(C)CC3 | 50µM* | . | . | -6% | . | .
COCCCNCCCCOc1ccc(Br)cc1C | 10µM* | 20µM* | ? | ? | 11% | -7
CCOc1cc(C2C(C(=O)OC)=C(C)NC3=C2C(=O)c2ccccc23)cc(Cl)c1O (stereo not given) | ? | -24% | -12% | ? | . | .
O=C1C(=O)c2ccccc2C(O)=C1CCCCl | . | -23% | 36% | ? | -20% | 0
CC(C(=O)Nc1ccccc1C(F)(F)F)N1CCN(C)CC1 (stereo not given) | 3%[0.501 µM] | 25µM* | ? | 79µM* | 9%[2.29 µM] | -1
Oc1cc2c(cc1O)[C@@H](c1ccccc1)CNCC2 | 8.9µM* | 4% | 29% | -7% | -4% | -4
Nc1nnnn1/N=C/c1cc(Br)ccc1O | . | 28µM* | 12% | . | . | -20
Cc1ccc(NC(=O)N2CCN(c3nnc(C)c4c(C)n(-c5ccccc5)nc34)CC2)cc1Cl | -1%[59 µM] | -11% | 5% | -13% | . | .
CCOC(=O)c1c(C)[nH]c(CCC(=O)NCc2ccccc2C)c1C | 7%[59 µM] | -14% | 18%[57 µM] | -17% | . | .
CCOc1ccc(CC(=O)C2C(=O)CC(C)(C)CC2=O)cc1OCC | 10µM* | 18µM* | 55% | ? | 5% | 0
COc1ccc(C(=O)Nc2ccccc2C(=O)NC(Cc2ccc(O)cc2)C(=O)NNC(=O)c2ccncc2)cc1 (stereo not given) | 1.4µM* | -12% | 20% | ? | -2% | -1
COc1ccc(C(=O)Nc2ccc3c(c2)CCCN3S(=O)(=O)c2ccc(C)cc2)c(OC)c1 | 18%[59 µM] | 1% | 38% | -16% | . | .
Cc1ccc(C)c(Cn2c3ccccc3c3cnn(CC(=O)NC4CCCCCC4)c(=O)c32)c1 | 1%[59 µM] | -20% | 37% | 4% | . | .
SMILES | G9a block | JMJD2A Tudor | HP1b chromo inh | BAZ2B block | L3MBTL1 block | PI5P4K alpha inh
C=CCN=C1NN=C(c2cc(C)n(CC=C)c2C)CS1 | ? | ? | 2% | ? | 0% | -7
Fc1ccccc1N=C1NN=C(c2ccccc2)CS1 | ? | -29% | -1% | -39% | -7% | 1
COCCn1nnnc1C(c1ccccc1OC)N1CCN(c2ccccc2)CC1 (stereo not given) | 45µM* | 45µM* | 33% | -24% | 5% | -4
COc1ccc(C(=O)NC(Cc2c[nH]c3ccccc23)C(=O)O)cc1 (stereo not given) | 14% | -15% | 31% | 0% | . | -2
COC(=O)c1ccc(N=Cc2c(-c3ccccc3)[nH][nH]c2=O)cc1 | 40µM* | -5% | 14% | ? | -6% | -10
CCOc1ccccc1C1NC(=O)NC(C)=C1C(=O)OCc1ccccc1 (stereo not given) | -50% | -13% | 41% | 3% | -1% | -1
O=C(O)c1cc(O)c2c(c1)[C@@H]([C@H]1c3cc(C(=O)O)cc(O)c3C(=O)c3c(O[C@@H]4O[C@H](CO)[C@@H](O)[C@H](O)[C@H]4O)cccc31)c1cccc(OC3O[C@H](CO)[C@@H](O)[C@H](O)[C@H]3O)c1C2=O (stereo not given in full) | 1.3µM* | 0.32µM* | -76% | 0.79µM* | 0.16µM* | -89*
Cc1ccccc1Nc1nc(N)nc(CSc2nnnn2C)n1 | 4% | ? | 21% | 56µM* | -33% | 3
COc1ccc(C)cc1NS(=O)(=O)c1c(C(=O)N2CCCCCC2)c(C)n(C)c1C | 6%[59 µM] | -15% | 7% | ? | . | .
COc1cccc(CN(C)Cc2c(O)ccc3ccccc23)c1 | 8.9µM* | -6% | 5% | 3% | . | -1
COc1ccccc1C1C2=C(CC(C)(C)CC2=O)Nc2nnnn21 (stereo not given) | 28µM* | -14% | 9% | -28% | 14% | -3
CCc1ccc(NC(=O)Cn2c(=O)n(CCC(=O)NCCc3ccc(OC)c(OC)c3)c(=O)c3ccccc32)cc1 | 2%[59 µM] | -2% | 19% | 5% | . | .
N#Cc1cc2nc(O)c(O)nc2cc1[N+](=O)[O-] | 1%[59 µM] | 79µM* | -19% | 6% | -8% | -57*
CC(=O)Nc1ccc(NC(=O)c2ncoc2-c2ccco2)cc1 | 13%[59 µM] | -13% | 16% | -23% | . | .
CCc1cc[n+](C2=C([O-])c3ccccc3C(=O)/C2=N\S(=O)(=O)c2cccs2)cc1 | ? | 79µM* | ? | ? | ? | ?
COc1ccc(C)cc1NC(=O)c1oc2ccc(S(=O)(=O)N3CCC4(CC3)OCCO4)cc2c1C | -9%[59 µM] | -10% | 21% | -2% | . | .
COC(=O)C(C)N1C(=O)S/C(=C\c2ccc(-c3ccc(C(=O)O)cc3C)o2)C1=O (stereo not given) | 40µM* | ? | ? | ? | . | ?
COc1ccc(CNC(=O)CN(C(=O)CCC(=O)Nc2ccccn2)c2ccc(C)cc2)cc1 | -14% | 56µM* | 9% | 1% | . | 3
Cc1ccc(NNC(=O)c2c(C)noc2C)cc1Cl | 7.1µM* | -10% | 68% | -11% | -5% | 2
Cc1ccc2oc(C(=O)N(Cc3sccc3C)C3CCS(=O)(=O)C3)c(C)c2c1 (stereo not given) | -35%[59 µM] | -33% | 9% | -15% | . | .
